ClpP mod – qHTS Assay for Activators of ClpP | ATP-dependent Clp protease proteolytic subunit (Bacillus subtilis (strain 168)), P80244 | purified B. subtilis ClpP, FRET peptide cleavage, 20 min | Potency, µM (titrated, usually from 57.5 µM), inactives show top-dose activity change, negative = active | 1.9% of 340,000 active; active = well fitted falling curve with a large enough effect; inconclusive = small, poorly fitted or top-dose-only effect; inactive = no such curve, though single readings can be large or run the other way; note: potency is the fitted concentration of half-maximal effect; the source files actives as falling curves though it sought activators and does not explain the sign; nearly all actives have a fitted effect of over 65% in size
Target sequence (P80244 whole entry, looked up): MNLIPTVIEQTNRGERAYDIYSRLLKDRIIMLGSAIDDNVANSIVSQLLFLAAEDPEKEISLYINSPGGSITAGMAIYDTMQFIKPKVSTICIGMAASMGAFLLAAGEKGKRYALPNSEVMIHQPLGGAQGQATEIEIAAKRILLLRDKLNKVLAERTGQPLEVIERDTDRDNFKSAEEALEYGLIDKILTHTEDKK
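FRET quenching reversal measured ClpP activation: 10 microg/mL B. subtilis ClpP at pH 8 with the FRET-FV decapeptide, read at 430 nm after 320 nm excitation. The 20-min minus 0-min signal was scaled between DMSO/no-enzyme wells and ADEP (5.8 microM final).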
DRD3 antagonist – qHTS of D3 Dopamine Receptor Antagonist: qHTS | max response, negative = inhibition, % | D(3) dopamine receptor (Homo sapiens), P35462 | 2.5% of 360,000 active | D3R cells, DiscoveRx beta-arrestin luminescence, antagonist mode; hits give low values; in the data active = max response below about -50%; inconclusive = no clear call, values can overlap the other calls; note: % is set by controls: 0 for no effect and ±100 for the full control effect
Target sequence (P35462 whole entry, looked up): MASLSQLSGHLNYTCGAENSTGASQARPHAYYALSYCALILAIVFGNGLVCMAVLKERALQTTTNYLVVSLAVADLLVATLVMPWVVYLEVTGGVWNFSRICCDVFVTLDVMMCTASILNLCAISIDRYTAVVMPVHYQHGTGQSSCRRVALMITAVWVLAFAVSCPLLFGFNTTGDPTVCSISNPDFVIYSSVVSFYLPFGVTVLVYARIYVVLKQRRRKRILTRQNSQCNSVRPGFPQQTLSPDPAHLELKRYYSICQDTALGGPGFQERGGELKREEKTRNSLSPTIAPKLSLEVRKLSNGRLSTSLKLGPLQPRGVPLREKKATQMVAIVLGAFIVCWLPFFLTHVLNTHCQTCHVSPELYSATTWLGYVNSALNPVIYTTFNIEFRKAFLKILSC
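Cells expressing the human receptor were seeded at 1500 cells/well, incubated overnight at 37 degrees C in 5% CO2, then exposed to library compounds with dopamine controls for 90 minutes at 37 degrees C before luminescent detection.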
DT40 TDP1 CPT – qHTS for Inhibitors of human tyrosyl-DNA phosphodiesterase 1 (TDP1): qHTS in cells in presence of CPT | chicken DT40 Tdp1-/-;hTDP1 cells + 20 nM CPT, ATP luminescence, 48 h | Potency, µM (top dose mostly 46.2 µM), for the others: top-dose activity change, negative = growth inhibition, usual class: inhibitors | 12% of 420,000 active; note: potency is the fitted concentration of half-maximal effect; % is set by controls: 0 for no effect and ±100 for the full control effect; nearly all actives have a fitted effect of over 55% in size
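Cell growth measured by CellTiter-Glo luminescence after a minimum 48 h, 37 C compound exposure with 20 nM CPT in Tdp1-knockout DT40 cells stably expressing hTDP1, seeded 400/well; qHTS titration format.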
IL-1B inflam inh – qHTS for Inhibitors of Inflammasome Signaling: IL-1-beta AlphaLISA Primary Screen; THP-1 LPS/ATP IL-1B secretion, AlphaLISA, 16 h; hits give low values; activity change, % at 57.5 µM; 4.7% of 360,000 active; in the data active = activity change below about -50%; inconclusive = mostly about -30% to -49%; note: % is set by controls: 0 for no effect and ±100 for the full control effect
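Secreted IL-1B measured by AlphaLISA bead assay after 16 h compound exposure of THP-1 cells; compounds (final up to 57.5 uM) added 1 h before LPS (250 ng/mL) and ATP (1.25 mM) stimulation; lower signal means less secretion.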
DT40 TDP1 no CPT – qHTS for Inhibitors of human tyrosyl-DNA phosphodiesterase 1 (TDP1): qHTS in cells in absence of CPT; AID 686978, 2013; 15% of 420,000 active; DT40 Tdp1-/- hTDP1 cells, no CPT, ATP luminescence, 48 h; Potency, µM (top dose mostly 46.2 µM), for the others: top-dose activity change, negative = growth inhibition, actives largely listed as inhibitors; note: potency is the fitted concentration of half-maximal effect; % is set by controls: 0 for no effect and ±100 for the full control effect; nearly all actives have a fitted effect of over 55% in size
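Growth of hTDP1-complemented DT40 Tdp1-knockout cells is measured by ATP luminescence after at least 48 hr compound exposure at 37 °C, with DMSO substituting for the 20 nM CPT used in the parallel screen.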
D3 ag – qHTS of D3 Dopamine Receptor Agonist: qHTS. D3R DiscoveRx beta-arrestin cells, luminescence, 90 min. max activation, %. 0.58% of 410,000 active. AID 652048, 2013; in the data active = max activation above about 30%; note: 0% is about no effect
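Agonist-mode cell screen: cells plated at 1500/well and incubated overnight at 37 °C, then exposed to library compounds for 90 min at 37 °C. Detection reagent was added for 30–60 min at room temperature, and luminescence was read.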
An asterisk follows results filed as active; ? = inconclusive; / = no result given; ! = not confirmed by another sample; [ ] = another dose, or the depositor's remark. Rows were chosen to be rich in hits. Some 21% of all compounds tested hit in one or more screens of this group. Unless noted, calls come from the whole dose curve; as a rule, active = well fitted inhibition curve with a large enough effect; inconclusive = small, poorly fitted or top-dose-only effect; inactive = flat fitted curve, though single readings scatter.

SMILES	ClpP mod	DRD3 antagonist	DT40 TDP1 CPT	IL-1B inflam inh	DT40 TDP1 no CPT	D3 ag
Cc1cccc(NP(=O)(Oc2ccccc2F)Oc2ccccc2F)c1	-1%	15	?	-99*	?	-1
CCCCCCCCCCCCCCCC[n+]1ccccc1	3%	?	0.65µM*	-92*!	0.33µM*	/
CCc1ccccc1NC(=O)C(CC)Oc1ccccc1-c1nnc(-c2ccccc2)o1 (stereo unspecified)	?	/	5.8µM*	/	5.2µM*	-21
C[C@]12CCC3C(C(=O)C[C@H]4C[C@@H](O)CC[C@]34C)C1CCC2=O (stereo partly specified)	/	15	-3%	6	-16%	3
C[C@@H]1CN([C@@H](C)CO)C(=O)CCCn2cc(nn2)CO[C@H]1CN(C)C(=O)Oc1ccc2ccccc2c1	1%	29	-20%	21	-22%	8
COCCNC(=O)Cn1cc(/C=C2\C(=O)NC(=O)N(c3ccccc3F)C2=O)c2ccccc21	-6%	-9	-19%	37	-2%	-10
CCCOP(=O)(OCCC)C(Nc1cccc(C(F)(F)F)c1)c1ccc(C)cc1 (stereo unspecified)	-2%	6	?	-2	23µM*	-3
Fc1ccccc1CN1CCN(c2ccc(Cl)cc2)CC1	0%	?	-1%	24	-7%	-17
CNS(=O)(=O)c1cc(NC(=O)c2cccc3cccnc23)ccc1C	/	6	23µM*	?	21µM*	-7
S=C(S)N1CCCC1	0%	2	0.06µM*	5	0.053µM*	8
Cn1c(O)c(/C=C2\N=c3ccccc3=C2CCNC(=S)NC2CC2)c(=O)n(C)c1=O	/	-2	15µM*	-96*	23µM*	0
Cc1nn(CC(C)C)c(Cl)c1C(=O)NC1CCCCC1	-17%	4	7%	1	-12%	-13
CCOC(=O)CC(SP(=S)(OC)OC)C(=O)OCC (stereo unspecified)	/	/	0.022µM*!	/	4.3µM*!	-12
CC[C@H]1CN(C)CCc2c([nH]c3ccccc23)C(=O)C[C@@H]1/C(=C\OC)C(=O)OC	-4%	-51*	29µM*	-7	-19%	-16
CCN1C[C@]2(C)CC[C@H](OC)[C@]34C5C[C@@H]6CC[C@@](O)(C5C(=O)O6)C(C13)[C@@H](OC(=O)c1ccccc1)C24	/	/	3%[9.04 µM]	/	-14%[9.04 µM]	/
COC(COC(N)=O)C1=C(N2CC2)C(=O)C(C)=C(N2CC2)C1=O (stereo unspecified)	-19%	-1	0.16µM*	-113*	0.16µM*	-10
O=C(Oc1ccccc1)N1CCC2(CCN(Cc3nccs3)CC2)CC1	/	/	-29%	/	?	/
COc1cc(/C=C/c2nc3ccccc3c(=O)n2-c2ccc(Br)c(C)c2)ccc1O	0%	/	21µM*	/	16µM*	-4
COc1ccc(-c2ccc3c(c2)CN(C(=O)CCc2ccccc2)Cc2cnnn2-3)cc1	5%	-23	?	-17	?	-6
O=C(c1ccc(C(F)(F)F)cc1)C1CCCN(Cc2ccc(CO)o2)C1 (stereo unspecified)	-3%	?	?	-4	?	-15
CCN(c1ccccc1)S(=O)(=O)c1ccc(C(=O)NCC(c2ccccc2OC)N2CCCC2)cc1 (stereo unspecified)	-2%	3	?	6	?	-18
C=CCSc1nc2c(c(-c3ccsc3)c1C#N)CN(C)CC2	0%	-11	?	-11	18µM*	-12
CCCNS(=O)(=O)c1ccc(OCC(=O)N2CCN(Cc3ccc4c(c3)OCO4)CC2)cc1	-1%	28	?	-20	12µM*	0
COC(=NC1CCCCC1)C(O)c1c[nH]c2ccccc12 (stereo unspecified)	-3%	-14	-4%	37	-12%	-2
c1cnc2c(c1)ncn2C1CCNCC1	-1%	/	?	/	-12%	-8
SMILES	ClpP mod	DRD3 antagonist	DT40 TDP1 CPT	IL-1B inflam inh	DT40 TDP1 no CPT	D3 ag
CC1N=C(c2ccccc2Cl)c2cc(Br)ccc2NC1=O (stereo unspecified)	/	0	1%	27	-8%	2
c1ccc2c(c1)Nc1ccccc1S2	0%	9	5.3µM*!	4	34µM*!	17
CSc1ccc(/C=C/c2nc3ccccc3c(=O)n2-c2cccc(Cl)c2C)cc1	0%	/	?	/	?	-2
N#CC(C#N)=NNc1ccc(-n2ccc(C(F)(F)F)n2)cc1	/	-2	2.3µM*	-83*	1.6µM*	23
O=C(Cc1ccccc1F)N1CCN(CC(=O)N2CCCC2)CC1	0%	15	17%	15	-9%	2
Cc1cccc(OCCn2cccc2/C=C2/C(=O)NC(=O)N(Cc3ccco3)C2=O)c1	/	-1	0%	?	-5%	-6
COc1ccc(CCNC(=O)c2c(N)n(CCN3CCOCC3)c3nc4ccccc4nc23)cc1OC	-21%	35	15µM*	?	13µM*	16
Oc1ccc2c3c1O[C@H]1[C@@H](O)C=C[C@H]4[C@H](C2)NCC[C@@]341	/	/	5%	/	14%	10
O=C(CN1CCOCC1)c1ccc(Br)cc1	/	?	-2%	42	-8%	-15
C[n+]1c(-c2ccccc2)sc2ccccc21	-8%	11	1.3µM*	14	1µM*	1
COc1ccc(NC(=O)CCc2nc(C3=CCN(Cc4cccc(Cl)c4)CC3)no2)cc1OC	-4%	/	16µM*	/	12µM*	-12
CCC(C)NC(=O)CCC(=O)OC1O[C@H]2OC3(C)CC[C@H]4[C@H](C)CCC(C1C)C24OO3 (stereo partly specified)	-1%	3	0.21µM*	?	0.18µM*	5
CCOC(=O)c1c(NC(=O)C(c2ccccc2)c2ccccc2)sc2c1C1CCN2CC1	?	0	21µM*	-19	23µM*	0
COC(=O)C1=C(c2ccc(OC)c(OC)c2)C[C@@H]2CC[C@H]1N2C(=O)N1CCc2cc(OC)c(OC)cc2C1	0%	0	?	-4	?	5
O=c1c2ccccc2nc(/C=C/c2ccc(O)cc2)n1-c1cccc(O)c1	/	20	?	24	?	6
CCOP(=O)(OCC)C(Nc1cccc([N+](=O)[O-])c1)c1ccc(OC)cc1 (stereo unspecified)	/	-10	?	-13	13µM*	-13
C[C@H]1CN([C@@H](C)CO)C(=O)c2cccc(NC(=O)c3ccc(-c4nccs4)cc3)c2O[C@@H]1CN(C)C(=O)Nc1cccc2ccccc12	-17%	-6	26µM*	0	15µM*	-22
CCc1cc(-c2nnn(CCC3COCCO3)c2CC)cc(CC)c1-c1cn(Cc2ccc3ccccc3c2)nn1 (stereo unspecified)	-6%	2	21µM*	4	8.2µM*	8

From PubChem BioAssay
